Test results: PubChem BioAssay AID1159580 (chemical genetic matrix, 2015)
About 2,000 (36%) of roughly 5,500 compounds were called active. Another 18% or so got no clear call; they are omitted. Cut-off read from the data, not from the text of the source: active = normalized growth mostly below about 0.91 (no sharp cut-off); inconclusive = no clear call, values can overlap the other calls; inactive = mostly above about 0.92. Some of the results follow.

Test: chemical genetic growth profiling, strain panel (AID 1159580);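 note: tested at 20 µM; growth read once vehicle control cultures reached saturation at 30 °C; 1 = growth at the plate median or of vehicle wells; lower values mean less growth of the strain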
Settings: S. cerevisiae deletion strains, growth OD
[1] = locus YHR030C, strain SLT2, stronger effect = lower value
[2] = locus YHR079C, strain IRE1, stronger effect = lower value
[3] = locus YJL095W, strain BCK1, stronger effect = lower value
[4] = locus YJR066W, strain TOR1, stronger effect = lower value
[5] = locus YLR113W, strain HOG1, stronger effect = lower value
[6] = locus YNL183C, strain NPR1, stronger effect = lower value
[7] = locus YOR231W, strain MKK1, stronger effect = lower value
[8] = locus YPL256C, strain CLN2, stronger effect = lower value

Measured: normalized growth

CC(C)Cc1ccc(C(C)C(=O)Nc2nn(C)c3ccccc23)cc1 (stereo not drawn)
inactive: locus YAR019C, strain CDC15, stronger effect = lower value 0.993 | locus YBL105C, strain PKC1, stronger effect = lower value 0.986 | locus YBR135W, strain CKS1, stronger effect = lower value 0.974 | locus YBR136W, strain MEC1, stronger effect = lower value 0.99 | locus YBR160W, strain CDC28, stronger effect = lower value 0.984 | locus YDL017W, strain CDC7, stronger effect = lower value 0.967 | locus YDL028C, strain MPS1, stronger effect = lower value 0.997 | locus YDL101C, strain DUN1, stronger effect = lower value 0.993 | locus YDL108W, strain KIN28, stronger effect = lower value 0.992 | locus YDL132W, strain cdc53, stronger effect = lower value 0.998 | locus YDL214C, strain PRR2, stronger effect = lower value 0.931 | locus YDR054C, strain cdc34, stronger effect = lower value 0.968 | locus YDR226W, strain ADK1, stronger effect = lower value 0.991 | locus YDR477W, strain SNF1, stronger effect = lower value 0.932 | locus YER123W, strain YCK3, stronger effect = lower value 0.922 | locus YER133W, strain GLC7, stronger effect = lower value 0.945 | locus YFL009W, strain cdc4, stronger effect = lower value 0.985 | locus YFL029C, strain CAK1, stronger effect = lower value 0.994 | locus YFR003C, strain YPI1, stronger effect = lower value 0.993 | locus YFR019W, strain FAB1, stronger effect = lower value 0.962 | locus YFR028C, strain CDC14, stronger effect = lower value 0.988 | locus YGR040W, strain KSS1, stronger effect = lower value 0.915 | locus YGR052W, strain FMP48, stronger effect = lower value 0.983 | locus YGR092W, strain DBF2, stronger effect = lower value 0.931 | [1] 0.944 | [2] 0.945 | locus YHR082C, strain KSP1, stronger effect = lower value 0.94 | locus YHR205W, strain SCH9, stronger effect = lower value 0.909 | locus YIL147C, strain SLN1, stronger effect = lower value 0.989 | [3] 0.965 | locus YJL128C, strain PBS2, stronger effect = lower value 0.948 | locus YJL157C, strain FAR1, stronger effect = lower value 0.942 | locus YJR016C, strain ILV3, stronger effect = lower value 0.99 | locus YJR066W, strain TOR1 (second series), stronger effect = lower value 0.902 | [4] 0.982 | locus YKL048C, strain ELM1, stronger effect = lower value 0.965 | locus YKL067W, strain YNK1, stronger effect = lower value 0.939 | locus YKL101W, strain HSL1, stronger effect = lower value 0.933 | locus YKL193C, strain SDS22, stronger effect = lower value 0.975 | locus YKL203C, strain TOR2, stronger effect = lower value 0.981 | locus YLR133W, strain CKI1, stronger effect = lower value 0.93 | locus YLR403W, strain SFP1, stronger effect = lower value 0.772 | locus YML070W, strain DAK1, stronger effect = lower value 0.918 | locus YMR001C, strain CDC5, stronger effect = lower value 0.973 | locus YMR205C, strain PFK2 (second series), stronger effect = lower value 0.928 | locus YMR277W, strain FCP1, stronger effect = lower value 0.975 | locus YNL006W, strain LST8, stronger effect = lower value 0.993 | locus YNL020C, strain ARK1, stronger effect = lower value 0.935 | locus YNL161W, strain CBK1, stronger effect = lower value 0.991 | [6] 0.927 | locus YNL207W, strain RIO2, stronger effect = lower value 0.976 | locus YNL222W, strain SSU72, stronger effect = lower value 0.99 | locus YNL307C, strain MCK1 (second series), stronger effect = lower value 0.944 | locus YOL078W, strain AVO1, stronger effect = lower value 0.987 | locus YOL136C, strain PFK27, stronger effect = lower value 0.916 | locus YOR061W, strain CKA2, stronger effect = lower value 0.938 | locus YOR119C, strain RIO1, stronger effect = lower value 0.988 | [7] 0.896 | locus YOR329C, strain SCD5, stronger effect = lower value 0.99 | locus YPL031C, strain PHO85, stronger effect = lower value 0.941 | locus YPL153C, strain RAD53, stronger effect = lower value 0.934 | locus YPL204W, strain HRR25, stronger effect = lower value 0.906 | locus YPL209C, strain IPL1, stronger effect = lower value 0.982 | [8] 0.88 | locus YPR025C, strain CCL1, stronger effect = lower value 0.986 | locus YPR106W, strain ISR1, stronger effect = lower value 0.979 | locus YPR111W, strain DBF20, stronger effect = lower value 0.955 | strain NNK1, stronger effect = lower value 0.98 | strain TSCII, stronger effect = lower value 0.992
active: [5] 0.855

CN1[C@@H]2CC[C@@H]1CC(O)C2 (stereo partly drawn)
inactive: [1] 1.03 | [2] 1.04 | [3] 1.05 | [4] 0.983 | [5] 0.98 | [6] 0.986 | [7] 1.01 | [8] 1.06

CCN1C[C@]2(OC(=O)c3ccccc3NC(C)=O)CCC(OC)[C@]34C1[C@H](CC23)[C@@]1(O)CC(OC)[C@H]2CC4C1(O)[C@H]2OC (stereo partly drawn)
inactive: locus YAL021C, strain ccr4, stronger effect = lower value 0.966 | locus YAL026C, strain drs2, stronger effect = lower value 0.981 | locus YAL030W, strain snc1, stronger effect = lower value 0.977 | locus YBL061C, strain skt5, stronger effect = lower value 0.971 | locus YBR009C, strain hhf1, stronger effect = lower value 0.985 | locus YBR023C, strain chs3, stronger effect = lower value 0.977 | locus YBR171W, strain sec66, stronger effect = lower value 0.96 | locus YBR231C, strain swc5, stronger effect = lower value 0.972 | locus YBR279W, strain paf1, stronger effect = lower value 0.979 | locus YCL011C, strain gbp2, stronger effect = lower value 0.947 | locus YCL016C, strain dcc1, stronger effect = lower value 0.971 | locus YCL061C, strain MRC1, stronger effect = lower value 1 | locus YCL069W, strain vba3, stronger effect = lower value 0.955 | locus YCR088W, strain abp1, stronger effect = lower value 0.946 | locus YDL005C, strain med2, stronger effect = lower value 0.948 | locus YDL040C, strain nat1, stronger effect = lower value 0.969 | locus YDR001C, strain nth1, stronger effect = lower value 0.977 | locus YDR069C, strain doa4, stronger effect = lower value 0.953 | locus YDR137W, strain rgp1, stronger effect = lower value 1.02 | locus YDR159W, strain sac3, stronger effect = lower value 0.979 | locus YDR195W, strain ref2 0.963 | locus YDR297W, strain sur2, stronger effect = lower value 0.967 | locus YDR334W, strain swr1, stronger effect = lower value 0.974 | locus YDR335W, strain msn5, stronger effect = lower value 0.958 | locus YDR392W, strain spt3, stronger effect = lower value 0.921 | locus YEL003W, strain gim4, stronger effect = lower value 0.98 | locus YEL037C, strain rad23, stronger effect = lower value 0.958 | locus YEL061C, strain CIN8 (second series), stronger effect = lower value 0.963 | locus YER015W, strain faa2, stronger effect = lower value 0.974 | locus YER016W, strain bim1, stronger effect = lower value 0.979 | locus YER111C, strain swi4, stronger effect = lower value 0.986 | locus YER155C, strain BEM2 (second series), stronger effect = lower value 0.974 | locus YFR010W, strain ubp6, stronger effect = lower value 0.975 | locus YGL167C, strain pmr1, stronger effect = lower value 0.974 | locus YGL173C, strain kem1, stronger effect = lower value 0.972 | locus YGL227W, strain vid30, stronger effect = lower value 0.956 | locus YGL240W, strain doc1, stronger effect = lower value 0.973 | locus YGL253W, strain hxk2, stronger effect = lower value 0.963 | locus YHR013C, strain ard1, stronger effect = lower value 0.969 | locus YHR027C, strain rpn1, stronger effect = lower value 0.992 | [1] 0.976 | [2] 0.98 | locus YHR142W, strain chs7, stronger effect = lower value 0.95 | locus YJL092W, strain hpr5, stronger effect = lower value 0.953 | locus YJL095W, strain BCK1 (second series), stronger effect = lower value 0.974 | [3] 0.97 | locus YJL115W, strain asf1, stronger effect = lower value 0.973 | locus YJL129C, strain trk1, stronger effect = lower value 0.961 | locus YJL154C, strain vps35, stronger effect = lower value 0.952 | locus YJL164C, strain tpk1, stronger effect = lower value 0.983 | locus YJL166W, strain qcr8, stronger effect = lower value 0.979 | locus YJL187C, strain SWE1, stronger effect = lower value 0.987 | [4] 0.975 | locus YKL160W, strain elf1, stronger effect = lower value 0.979 | locus YKR026C, strain gcn3, stronger effect = lower value 0.975 | locus YKR091W, strain srl3, stronger effect = lower value 0.979 | locus YLL001W, strain dnm1, stronger effect = lower value 0.993 | locus YLL026W, stronger effect = lower value 0.984 | locus YLL041C, strain sdh2, stronger effect = lower value 0.978 | locus YLR027C, strain aat2, stronger effect = lower value 0.967 | [5] 0.969 | locus YLR221C, strain rsa3, stronger effect = lower value 0.976 | locus YLR258W, strain gsy2, stronger effect = lower value 0.974 | locus YLR262C, strain YPT6 (second series), stronger effect = lower value 1.04 | locus YLR320W, strain mms22, stronger effect = lower value 0.983 | locus YLR342W, strain FKS1, stronger effect = lower value 0.961 | locus YLR357W, strain rsc2, stronger effect = lower value 0.945 | locus YLR370C, strain arc18, stronger effect = lower value 0.973 | locus YLR384C, strain iki3, stronger effect = lower value 0.959 | locus YML120C, strain ndi1, stronger effect = lower value 0.974 | locus YMR058W, strain fet3, stronger effect = lower value 0.989 | locus YMR125W, strain sto1, stronger effect = lower value 0.953 | locus YMR129W, stronger effect = lower value 0.98 | locus YMR205C, strain PFK2, stronger effect = lower value 0.993 | locus YMR231W, strain pep5, stronger effect = lower value 0.953 | locus YNL071W, strain lat1, stronger effect = lower value 0.956 | [6] 0.905 | locus YNL209W, strain ssb2, stronger effect = lower value 0.974 | locus YNL248C, strain rpa49, stronger effect = lower value 0.98 | locus YNL322C, strain KRE1 (second series), stronger effect = lower value 0.972 | locus YNR049C, strain mso1, stronger effect = lower value 0.979 | locus YOR001W, strain rrp6, stronger effect = lower value 0.961 | locus YOR070C, strain gyp1, stronger effect = lower value 0.964 | locus YOR080W, strain dia2, stronger effect = lower value 0.97 | locus YOR083W, strain WHI5, stronger effect = lower value 0.973 | locus YOR106W, strain vam3, stronger effect = lower value 0.959 | [7] 0.978 | locus YOR265W, strain rbl2, stronger effect = lower value 0.982 | locus YOR270C, strain vph1, stronger effect = lower value 0.975 | locus YOR290C, strain snf2, stronger effect = lower value 0.986 | locus YPL051W, strain arl3, stronger effect = lower value 0.979 | locus YPL078C, strain atp4, stronger effect = lower value 0.971 | locus YPL106C, strain sse1, stronger effect = lower value 0.923 | locus YPL240C, strain hsp82, stronger effect = lower value 0.963 | [8] 0.956
